Compound activity: PubChem, Fisher Drug Discovery Resource Center
NPYLR7 agonist – mosquito NPYLR7 agonism. HEK293T NPYLR7/Galpha15, GCaMP6s calcium fluorescence. activation, % at 10 µM. 270,000 compounds, 0.15% hits. AID 1259423; in the data active = activation above about 40%;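 note: 0% = vehicle and 100% = reference agonist at the receptor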
hcGAS lum – inhibitors of human cGAS | Q8N884 | 290,000 compounds, 0.081% hits | inhibition, % at 12.5 µM | recombinant h-cGAS, ATP depletion, Kinase-Glo luminescence;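 note: 0% = vehicle reaction and 100% = reaction without DNA for no activity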
Target sequence (Q8N884 whole entry, looked up): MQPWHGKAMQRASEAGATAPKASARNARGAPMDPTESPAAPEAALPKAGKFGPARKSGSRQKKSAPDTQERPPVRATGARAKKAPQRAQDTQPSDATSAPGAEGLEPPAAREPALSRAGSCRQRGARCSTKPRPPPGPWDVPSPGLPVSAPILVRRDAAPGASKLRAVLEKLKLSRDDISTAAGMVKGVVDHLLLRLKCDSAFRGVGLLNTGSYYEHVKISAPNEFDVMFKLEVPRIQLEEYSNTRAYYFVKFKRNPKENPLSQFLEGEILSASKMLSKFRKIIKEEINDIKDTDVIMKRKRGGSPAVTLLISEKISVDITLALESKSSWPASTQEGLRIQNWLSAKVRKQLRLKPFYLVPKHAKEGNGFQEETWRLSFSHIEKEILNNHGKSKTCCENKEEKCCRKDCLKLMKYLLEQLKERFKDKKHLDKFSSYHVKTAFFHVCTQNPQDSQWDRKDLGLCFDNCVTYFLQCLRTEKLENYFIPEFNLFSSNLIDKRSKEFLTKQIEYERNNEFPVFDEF
mcGAS inh – blocks mouse cGAS activity. Q8C6L5. recombinant cGAS, Kinase-Glo ATP depletion luminescence. inhibition, % at 12.5 µM. 160,000 compounds, 0.15% hits;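 note: 0% = negative control wells and 100% = reference inhibitor with no enzyme activity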
Starred values were filed as active, the others as inactive; · = no result given; ! = not confirmed by another sample. Shown are actives, neighbours in structure and some others; about 0.28% of the full set was active somewhere. Cut-off read from the data, not from the text of the source, unless noted: active = inhibition above about 40%; inactive = the rest.

SMILES	NPYLR7 agonist	hcGAS lum	mcGAS inh
CC(C)(C)c1ccc(-c2nc3ccc(Cl)cn3c2NCc2ccccc2)cc1	-4	-6	-7
CC(=O)[C@]1(O)Cc2c(O)c3c(c(O)c2[C@@H](O[C@H]2C[C@H](N)[C@H](O)[C@H](C)O2)C1)C(=O)c1ccccc1C3=O	100*	69*	96*
O=C(NCc1cccnc1-n1cncn1)C1CCCCC1	-2	-7	-8
CC(C)NC(=O)C1(C)CCN1C(=O)c1ccc2ccccc2c1 (stereo unspecified)	-1	-6	-3
COCCCNC(=O)CN1C(=O)CSC(c2ccccc2C)c2c(-c3ccccc3)nn(-c3ccc(OC)cc3)c21 (stereo unspecified)	30	-4	-4
OC[C@H]1O[C@@H](n2cnc3c(NC4CCCC4)ncnc32)C(O)[C@H]1O (stereo partly specified)	20	-1	-3
O=C1C(Cl)=C(N2CCOCC2)C(=O)N1c1ccccc1F	8	-5	·
COC(=O)/C(=C1\OC(=O)C(c2ccccc2)=C1O)c1ccccc1	-9	6	6
COc1ccc(-c2nnc(-c3cc4c(ccc5ccccc54)oc3=O)o2)cc1	-4	3	-1
Cc1ccnc(SCc2cc(=O)c(OC(=O)Cc3ccc(Cl)cc3)co2)n1	-13	-2	33
Cc1ccc(O)c(NC(=O)c2cc3nc(-c4ccccc4)cc(C(F)(F)F)n3n2)c1	-9	-1	-4
COc1cccc2c1C(=O)c1c(O)c3c(c(O)c1C2=O)C[C@@](O)(C(=O)CO)C[C@@H]3OC1C[C@H](N)[C@H](O)[C@H](C)O1 (stereo partly specified)	·	57*	·
Cc1cc(C)cc(-c2nc3ccccn3c2NC(=O)C(Cl)Cl)c1	-4	-9	-9
COC(=O)c1cnc(/C=C/c2cc(C)c(O)c(C)c2)s1	46*	-6	·
CC(=O)c1ccc(C(=O)N2CCCC(CCC(=O)Nc3ccc(F)cc3C)C2)s1 (stereo unspecified)	5	-9	·
O=C(C1CCCCC1)N1CCC2(CC1)OCCN2S(=O)(=O)c1cccs1	·	-11	-5
CN1C(=O)C(=Cc2ccc(O)cc2)SC1=S	18	4	·
N#CC1C(=N)SC(=N)C(C#N)C1c1ccccc1F (stereo unspecified)	47*!	68*!	59*
Cc1cc(C)nc(SCc2cc(=O)c(OC(=O)Cc3ccc(Cl)cc3)co2)n1	-10	-1	31
COc1cc(C=C(C#N)S(=O)(=O)c2ccc(Cl)cc2)cc(Cl)c1O	118*	-1	·
CCN1CC(C)C(NS(=O)(=O)c2ccc3c(c2)COC3)C1 (stereo unspecified)	-21	3	·
CC=CCn1c(=O)c2c(nc3n2CC(C)=NN3CCC)n(C)c1=O	7	-5	-7
CCN(CC1CCOCC1)C(=O)CN1CCCCCC1=O	·	-4	·
Cc1cccc2[nH]c(CCNC(=O)c3cc(C(C)C)on3)nc12	4	73*	-9
CC(C)Oc1ccc(S(=O)(=O)N2CCCCC2)cc1NC(=O)CCl	-11	-9	·
SMILES	NPYLR7 agonist	hcGAS lum	mcGAS inh
N#CC1C(=N)Oc2cc(N)ccc2C1c1c(Cl)cccc1Cl (stereo unspecified)	160*	-5	9
COCCN=Cc1cc(I)cc(I)c1O	51*	77*	·
COC(=O)/C(C#N)=C/c1c(OC)[nH]c2ccccc12	-1	1	·
C=CCn1nc(C(=O)N2CCSCC2)c2c1CCC(NCc1cc(-c3ccccc3)on1)C2 (stereo unspecified)	19	-24	-8
Cc1[nH]ccc2c1[nH]c1cc(=O)ccc12	-4	49*!	43*
Cc1cc(F)ccc1CCNC(=O)NCc1noc(C(C)(C)C)n1	2	-5	·
O=c1[nH]c2cc(Cl)c(Br)cc2o1	-3	24	42*
Cc1cnccc1NCCNC1CCSCC1	8	-8	·
CCN(CC)C(=O)Oc1ccc2c(ccn2Cc2ccc(C#N)cc2)c1-c1ccc(F)c(Cl)c1	14	-2	-7
CCCOc1nn(CCC)cc1C(=O)Nc1nnc(SCC)s1	7	-8	-7
COc1ccc(NC(=O)c2ccc(NC(C)C)nc2)cn1	6	-4	-5
Cn1nnc2c(SCC(=O)N3CCCCC3)ncnc21	1	-8	·
Fc1ccccc1N1CCN(Cc2nc(Cc3ccccc3Cl)no2)CC1	0	0	-3
COc1cc(Br)c(OC)c(C(=O)O)c1	7	-6	·
CCOC(=O)c1c(N)c2c(-c3ccccc3)c(C#N)c(OCC)nc2n1C	3	-1	·
O=C(c1ccccc1Br)N1CCN(C(=O)c2ccccc2Br)CC1	3	-4	·
CCc1ccc(-c2nc(Cc3ccccc3)no2)cc1	20	-6	-6
Cc1cc(CO)c(OCCOCCOc2c(CO)cc(C)cc2CO)c(CO)c1	-9	62*	·
O=c1oc2c(O)c(O)cc3c(=O)oc4c(O)c(O)cc1c4c23	-10	43*	·
Nc1nc(Cl)nc2c1ncn2[C@@H]1O[C@H](COP(=O)(O)OP(=O)(O)OP(=O)(O)O)[C@H](O)C1O (stereo partly specified)	129*	2	9
COc1cc(C=C(C#N)C(=O)OC(C)C)cc(Cl)c1O	83*	-4	·
O=c1oc(-c2ccccc2Br)nc2ccccc12	19	-2	-5
COCc1cc(C)nc(OCC(=O)N/N=C\c2cc(Br)cc(I)c2O)c1C#N	0	-1	1
O=C(CNCc1ccccc1)N1CC(=O)N(c2cccc(Cl)c2)C1	46*	4	2
Cc1nn(Cc2ccccc2)c(C)c1CNS(=O)(=O)c1ccc(Br)cc1Cl	0	-10	·
SMILES	NPYLR7 agonist	hcGAS lum	mcGAS inh
CN(Cc1cccnc1)C(=O)CC1C(=O)NCCN1C/C=C/c1ccccc1 (stereo unspecified)	0	-4	-9
Cc1nc2sccn2c1CN1CCn2nc(C(=O)N3CCCC3)cc2C1	9	-5	·
O=C(c1nc2ccccn2c1CNC(CCn1ccnc1)c1ccccc1)N1CCCC1 (stereo unspecified)	11	-6	-3
CN1CCN(Cn2ncn(C3CC3)c2=S)C(c2ccccc2)C1 (stereo unspecified)	5	-6	·
N#CC(=CC=Cc1ccco1)C(N)=S	6	61*	79*
C=CCN1C(=O)c2cccc3c(Cl)ccc(c23)C1=O	3	-3	-5
CC(C)CC(C(=O)NCCN(C)C)N1C(=O)CSC1c1cccc(C(F)(F)F)c1 (stereo unspecified)	6	-7	-7
Nc1ccc(-c2nc3cc(N)cc(Cl)c3o2)cc1	118*	-3	-3
O=C1CCCCCN1CP(=O)(O)CN1CCCCC1	·	-8	-4
COC(=O)C1=C(C)NC(C)=C(C(=O)OCC(C)C)C1c1ccccc1[N+](=O)[O-] (stereo unspecified)	-6	5	58*
O=C(CC(c1cccc([N+](=O)[O-])c1)c1c[nH]c2ccccc12)N1CCN(c2ccccc2F)CC1 (stereo unspecified)	3	-1	-3
CCN(CC)CCCC(C)NC(=O)c1cc(-c2ccc(OC)cc2)nc2cc(-c3ccccc3)nn12 (stereo unspecified)	12	91*	90*
Cn1c(C(C#N)=Cc2c(F)c(F)c(F)c(F)c2F)nc2ccccc21	142*	0	·
CCOC(=O)[C@@H]1[C@H](c2ccccc2)[C@@H](N(CCOCc2ccccc2)CCOCc2ccccc2)[C@H]2CCCN21	19	0	-7
Cc1ccc(Cc2nsc(N(CCC(=O)NCCCN3CCCCC3C)Cc3ccco3)n2)cc1 (stereo unspecified)	4	-1	-4
CCOC(=O)C1=C(Cn2ncc(Cl)c(Cl)c2=O)NC(=O)NC1C (stereo unspecified)	1	-7	·
COC(=O)c1ccc(CSc2nnc(CCn3ccc(=O)[nH]c3=O)o2)cc1	-4	2	1
